Active and inactive are the calls of the source.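 Rule for the calls: active = GFP response below 50% of the DMSO control; inconclusive = fewer than 70 events counted for a yeast strain; inactive = the rest.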
Test: hit retest on RPL19A-GFP reporter strain – cell-based, S. cerevisiae, flow cytometry, cherry picks, mother/daughter gates, confirmation (AID 2270)
Details: 3 h, at 10 µM, hits give low values, 100 = same GFP as DMSO wells

Question: For COc1cccc2cc(C(=O)N3CCN(C/C=C/c4ccccc4)CC3)c(=O)oc12, which GFP response vs DMSO is on record?
Answer: The GFP response vs DMSO was 98.6% (inactive).

Question: Which GFP response vs DMSO does the source give for O=S(=O)(/N=C(\Sc1ccc(Cl)cc1)c1ccccc1)c1ccccc1 here?
Answer: The GFP response vs DMSO was 93.1% (inactive).

Question: With Cc1ccc(/C=c2\sc3nc(-c4cccs4)nn3c2=O)o1 as the compound, how does the GFP response vs DMSO read?
Answer: Its GFP response vs DMSO is 98.6% (inactive).

Question: With N=c1n(CCN2CCCCC2)c2ccccc2n1CC(=O)c1ccc(Cl)c(Cl)c1 as the compound, how does the GFP response vs DMSO read?
Answer: Its GFP response vs DMSO is 99.5% (inactive).

Question: Which GFP response vs DMSO does the source give for COc1ccc(/C=C/C(=O)NC(=S)NNC(=O)c2cnccn2)cc1 here?
Answer: Its GFP response vs DMSO is 105% (inactive).

Question: With CCCCNc1c(-c2ccc(SC(C)CC)cc2)nc2ccccn12 (stereo not given) as the compound, how does the GFP response vs DMSO read?
Answer: Its GFP response vs DMSO is 94.2% (inactive).

Question: With CCOC(=O)Cc1csc(NC(=O)CSc2nnc(-c3ccc(C)cc3)o2)n1 as the compound, how does the GFP response vs DMSO read?
Answer: Its GFP response vs DMSO is 101% (inactive).

Question: Which GFP response vs DMSO does the source give for COc1ccc(C2=NN(S(C)(=O)=O)C(c3ccc4nccnc4c3)C2)cc1 (stereo not given) here?
Answer: Its GFP response vs DMSO is 101% (inactive).

Question: Which GFP response vs DMSO does the source give for Oc1c(Br)cc(Br)cc1C=Nc1ccc2c(c1)OCO2 here?
Answer: Its GFP response vs DMSO is 98.2% (inactive).

Question: With CCOc1ccc(Nc2nc(N(C)c3ccccc3)nc(N)c2[N+](=O)[O-])cc1 as the compound, how does the GFP response vs DMSO read?
Answer: Its GFP response vs DMSO is 92.1% (inactive).

Question: For CC[n+]1cc(C)ccc1/C=C/c1ccc(N(C)C)cc1, which GFP response vs DMSO is on record?
Answer: The GFP response vs DMSO was 104% (inactive).

Question: With COc1ccc(/C=C/C(=O)c2ccc(OC)cc2O)cc1 as the compound, how does the GFP response vs DMSO read?
Answer: Its GFP response vs DMSO is 99.9% (inactive).

Question: For COc1ccc(-c2sc(C(=O)c3ccc(Cl)cc3Cl)cc2CC(=O)O)cc1, which GFP response vs DMSO is on record?
Answer: Its GFP response vs DMSO is 96% (inactive).

Question: For Cn1c(=O)[nH]c(=O)c2c1nc(N1CCCCC1)n2CCOc1ccccc1, which GFP response vs DMSO is on record?
Answer: Its GFP response vs DMSO is 99% (inactive).

Question: Which GFP response vs DMSO does the source give for COCc1nnc(NC(=O)c2ccc(S(=O)(=O)N3CCCCCC3)cc2)o1 here?
Answer: Its GFP response vs DMSO is 105% (inactive).

Question: With CC(C)c1ccc(C2C3CSCC=C3C(C#N)=C(N)C2(C#N)C#N)cc1 (stereo not given) as the compound, how does the GFP response vs DMSO read?
Answer: Its GFP response vs DMSO is 97.2% (inactive).

Question: Which GFP response vs DMSO does the source give for CC(C)(C)C(=O)C(Cl)C(=O)Nc1ccccc1 (stereo not given) here?
Answer: Its GFP response vs DMSO is 79.7% (inactive).

Question: With CCOC(=O)CSC1=NC(=O)/C(=C\c2ccc(Cl)cc2)S1 as the compound, how does the GFP response vs DMSO read?
Answer: Its GFP response vs DMSO is 96.5% (inactive).

Question: With Cc1ccc(/C=C/C(=O)N2CC(C)CC(C)C2)o1 (stereo not given) as the compound, how does the GFP response vs DMSO read?
Answer: The GFP response vs DMSO was 103% (inactive).

Question: With CCOc1c(Br)ccc2c1sc1nc[nH]c(=O)c12 as the compound, how does the GFP response vs DMSO read?
Answer: Its GFP response vs DMSO is 101% (inactive).

Question: With Cc1cc(NC(=O)c2cc3ccccc3o2)ccc1NC(=O)c1ccccc1 as the compound, how does the GFP response vs DMSO read?
Answer: The GFP response vs DMSO was 98.4% (inactive).

Question: Which GFP response vs DMSO does the source give for COc1ccc(C(=O)Nc2cccc(C)c2)cc1 here?
Answer: The GFP response vs DMSO was 98.2% (inactive).

Question: For O=C1c2ccccc2C(=O)c2c([N+](=O)[O-])ccc(O)c21, which GFP response vs DMSO is on record?
Answer: Its GFP response vs DMSO is 82.2% (inactive).

Question: For Nc1ccccc1NC(=O)c1ccccc1, which GFP response vs DMSO is on record?
Answer: The GFP response vs DMSO was 101% (inactive).

Question: With Cc1ccccc1N1C(=O)c2cccc3c(N(C)CCO)ccc(c23)C1=O as the compound, how does the GFP response vs DMSO read?
Answer: The GFP response vs DMSO was 99.5% (inactive).

Question: With O=C(/C=C/c1ccccc1)Nc1ncn[nH]1 as the compound, how does the GFP response vs DMSO read?
Answer: The GFP response vs DMSO was 97.4% (inactive).

Question: With CCCCCCCCC/C(=N\O)c1ccccn1 as the compound, how does the GFP response vs DMSO read?
Answer: The GFP response vs DMSO was 85% (inactive).

Question: For COc1cccc2c1Oc1ncccc1N(C(=O)CCC(=O)NCc1ccc(C)cc1)C2, which GFP response vs DMSO is on record?
Answer: Its GFP response vs DMSO is 101% (inactive).

Question: Which GFP response vs DMSO does the source give for C/C(=N\NC(=O)c1ccc(Br)cc1)c1ccccc1 here?
Answer: Its GFP response vs DMSO is 98% (inactive).

Question: Which GFP response vs DMSO does the source give for NS(=O)(=O)c1ccc(S(=O)(=O)c2ccccc2)nc1 here?
Answer: The GFP response vs DMSO was 98.2% (inactive).

Question: Which GFP response vs DMSO does the source give for Cc1nn(Cc2ccc([N+](=O)[O-])cc2)c(=O)n1-c1cccc(Cl)c1 here?
Answer: Its GFP response vs DMSO is 96% (inactive).

Question: For O=C(c1ccccc1Br)N1CCN(c2ccccc2)CC1, which GFP response vs DMSO is on record?
Answer: Its GFP response vs DMSO is 104% (inactive).

Question: Which GFP response vs DMSO does the source give for Cc1c(NC(=O)Nc2ccc3c(c2)OCO3)c(=O)n(-c2ccccc2)n1C here?
Answer: The GFP response vs DMSO was 99.3% (inactive).

Question: Which GFP response vs DMSO does the source give for COc1ccc(C(=O)/C=C/c2ccccc2C(F)(F)F)cc1 here?
Answer: The GFP response vs DMSO was 100% (inactive).

Question: For CCc1noc(C)c1C(=O)Nc1nc(-c2cc(C)ccc2C)c(C)s1, which GFP response vs DMSO is on record?
Answer: Its GFP response vs DMSO is 103% (inactive).

Question: Which GFP response vs DMSO does the source give for CC(C)(C)n1nc(-c2ccc(Cl)cc2)c2c(N)ncnc21 here?
Answer: The GFP response vs DMSO was 44.2% (active).

Question: For O=c1oc2cc(Oc3c([N+](=O)[O-])cc(C(F)(F)F)cc3[N+](=O)[O-])ccc2c2c1CCCC2, which GFP response vs DMSO is on record?
Answer: Its GFP response vs DMSO is 95.4% (inactive).

Question: With Cc1occc1-c1nnc(-c2cc([N+](=O)[O-])cc([N+](=O)[O-])c2)o1 as the compound, how does the GFP response vs DMSO read?
Answer: The GFP response vs DMSO was 88.1% (inactive).

Question: Which GFP response vs DMSO does the source give for CCOc1ccc(Nc2ccc(C(=O)O)cc2[N+](=O)[O-])cc1 here?
Answer: The GFP response vs DMSO was 102% (inactive).

Question: With Cc1nnc(NC(=O)c2csc3c2CCC(C)C3)s1 (stereo not given) as the compound, how does the GFP response vs DMSO read?
Answer: Its GFP response vs DMSO is 91.5% (inactive).

From PubChem BioAssay
